PubChem BioAssay (NCI)
This is part of a sample that, as a whole, favours compounds with a hit. Of some 83,000 tested, about 20% had one in any assay.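 For each line, cells grew in 96-well plates with the test compound present at a single concentration for 48 hours.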 A number with no mark means an inactive call. Activity calls are given as the source filed them. The calls were made as follows: active = growth percent below 10; inactive = the rest.

What was measured:
Test in all cases: NCI-60 one-dose screen, 48 h (100 = growth as untreated, 0 = no growth, -100 = all killed)
Settings in all cases: 10 µM unless noted
NCI-H23 lung = test system: NCI-H23 lung
NCI-H226 lung = test system: NCI-H226 lung
NCI-H322M lung = test system: NCI-H322M lung
HOP-62 NSCLC = test system: HOP-62 NSCLC
NCI-H460 lung = test system: NCI-H460 lung
HOP-92 NSCLC = test system: HOP-92 NSCLC
NCI-H522 lung = test system: NCI-H522 lung
A549/ATCC NSCLC = test system: A549/ATCC NSCLC
786-0 renal = test system: 786-0 renal
COLO 205 colon = test system: COLO 205 colon
DU-145 prostate = test system: DU-145 prostate
K-562 leukemia = test system: K-562 leukemia
MALME-3M melanoma = test system: MALME-3M melanoma
MDA-MB-231 breast = test system: MDA-MB-231 breast
RXF 393 renal = test system: RXF 393 renal
SF-268 CNS = test system: SF-268 CNS
SF-295 CNS = test system: SF-295 CNS
SF-539 CNS = test system: SF-539 CNS
UACC-257 melanoma = test system: UACC-257 melanoma
M14 melanoma = test system: M14 melanoma

SMILES | growth (NCI-H23 lung) | growth (NCI-H226 lung) | growth (NCI-H322M lung) | growth (HOP-62 NSCLC) | growth (NCI-H460 lung) | growth (HOP-92 NSCLC) | growth (NCI-H522 lung) | growth (A549/ATCC NSCLC) | growth (786-0 renal) | growth (COLO 205 colon) | growth (DU-145 prostate) | growth (K-562 leukemia) | growth (MALME-3M melanoma) | growth (MDA-MB-231 breast) | growth (RXF 393 renal) | growth (SF-268 CNS) [%] | growth (SF-295 CNS) | growth (SF-539 CNS) | growth (UACC-257 melanoma) [%] | growth (M14 melanoma) [%]
CC(C)NC1CCC(Nc2ccnc3cc(Cl)ccc23)CC1 (stereo unspecified) | 101% | 83.6% | 88.2% | 78.1% | 101% | 46.8% | 78.5% | 91.1% | 90.4% | 69.3% | 111% | 56.3% | 85.4% | 76.5% | 49.2% | 99.6 | 96.6% | 97.5% | 88.6 | 
O=C(CSc1nc2ccc([N+](=O)[O-])cc2[nH]1)Nc1cccc(C(F)(F)F)c1 | 1.74% (active) | 10.8% | 50.1% | 27.6% | 14.4% | -28.9% (active) | 3.44% (active) | 23.2% | 23.9% | 16.8% | 30.6% | 13.6% | -0.63% (active) | 38.5% | 44.7% | 24.3 | 33% | 36.5% | 14.3 | 
COc1ccc(OC)c(C(=O)/C=C/c2cc3c(c(OC)c2OC)OCO3)c1 | 57.8% | 92% | 71.1% | 101% | 50.1% | 62.2% | 74.3% | 62.7% | 100% | 95.8% | 41.7% | 29.7% | 80.9% | 83.2% | 63.9% | 63.2 | 84.1% | 87.6% | 72.5 | 
N#CC1CCc2c(c(-c3cn[nH]c3C(F)(F)F)nc3c(F)cc4[nH]ncc4c23)C1 (stereo unspecified) | 25.3% | 48.8% | 30.8% | 34.8% | 38.9% | 36.5% | -14.6% (active) | 75% | 36.8% | 7.05% (active) | 48.2% | 36.3% | 18.1% | 20.3% | 21.7% | 23.1 | 73.8% | 20.4% | 48.6 | 
C=C1CC[C@@H]2[C@](C)(COC(C)=O)[C@H](OC(C)=O)CC[C@@]2(C)[C@@H]1CC(Sc1ccccc1)C1=CCOC1=O (stereo partly specified) | 24.5% | -9.88% (active) | 67.1% | -18.2% (active) | 21.7% | 24.5% | -80.6% (active) | 26.6% | -31.2% (active) | -68.1% (active) | 16.4% | 3.95% (active) | 16.8% | 7.4% (active) | 5.01% (active) | 11.6 | 65.9% | -43.6% (active) | 29.4 | 
COc1ccc(/C=C2\COc3ccc(O)cc3C2=O)c(OC)c1OC | 89.5% | 99% | 95.8% | 80.9% | 84.8% | 102% | 55.6% | 92.4% | 87.7% | 102% | 46.2% | 17.7% | 78.2% | 82.9% | 111% | 93.4 | 98.3% | 81.6% | 97.2 | 
CCn1c(=S)sc2c(Nc3ccc(F)cc3)nc(-c3cccnc3)nc21 | 66.2% | 75.2% | 76.5% | 47.6% | 64.5% | 18.4% | 40.5% | 48.7% | 20.5% | 72.5% | 77.5% | 77.1% | 83.9% | 75% | 78.6% | 56.4 | 50.6% | 41.5% | 78.9 | 
O=C(/C=C/c1ccc(Cl)cc1)c1cccc(Nc2nc(Nc3ccccc3)nc(Nc3ccccc3)n2)c1 | 85.8% | 96.9% | 94.6% | 85.2% | 103% | 24.1% | 89.3% | 81.8% | 86.4% | 93.1% | 121% | 71.4% | 95.6% | 80.7% | -30.3% (active) | 113 | 62.2% | 116% | 103 | 
C/C(=N\NC(=O)c1ccccc1O)c1cccc(/C(C)=N/NC(=O)c2ccccc2O)n1 | 44.4% | 50% | 38.7% | 30.3% | 21.3% | 43.5% | 61.4% | 54.6% | 33.6% | 35.2% | 55.8% | 57.2% | 20.9% | 52.7% | 93.7% | 31.8 | 7.95% (active) | -24.4% (active) | 87.6 | 
COc1cccc(CNc2ncnc3c2ncn3C2OC(CO)C(O)C2O)c1O (stereo unspecified) | 7.98% (active) | 31.6% | 11.3% | 1.76% (active) | 45.7% | -32.7% (active) | 8.65% (active) | 23.9% | 7.21% (active) | 24.6% | 0.439% (active) | 6.7% (active) | -1.1% (active) | -46% (active) | -13.3% (active) | 22.8 | -24.5% (active) | -3.39% (active) | 37.6 | 
CCOC(=O)Cn1c(O)c(N=Nc2ccc(S(N)(=O)=O)cc2)c2cc(Br)ccc21 | 77.1% | 85.9% | 77.7% | 65% | 44.1% | 96.4% | 70.8% | 30.7% | 99.2% | 58% | 78.7% | 65.4% | 79.5% | 67.6% | 43.3% | 97.2 | 96.8% | 16% | 96.3 | 87.8
COc1ccc(C(=O)Nc2ncc(Cc3cccc(Cl)c3)s2)cc1OC | 46.8% | 42.2% | 39.6% | 4.67% (active) | 13.7% | 54.6% | -11% (active) | 34% | 26.9% | 1.48% (active) | 30.5% | 11.6% | 47.6% | 39.1% | -7.25% (active) | 50.8 | 6.3% (active) | -12.3% (active) | 23.1 | 
COC(=O)/C(CCC=C(C)C)=C1\[C@@H](OC(C)=O)C[C@@]2(C)[C@H]1C[C@@H](O)[C@H]1[C@@]3(C)CC[C@H](NCCN)[C@@H](C)[C@@H]3CC[C@@]12C | 88.7% | 83.5% | 83.5% | 93% | 99.6% | 53.1% | 86.9% | 88.9% | 73.5% | 80.3% | 65.4% | -7.67% (active) | 89.4% | 93% | 57.8% | 76.6 | 98.2% | 90.2% | 99.7 | 
Cc1nnc(-n2c(O)cc(=O)n(-c3ccccc3)c2=S)nc1/C=C/c1ccc(N(C)C)cc1 | 60.9% | 61.2% | 50.5% | 39.2% | 62.4% | 43.7% | 19.2% | 51.2% | 49.5% | 39.7% | 73.7% | 30.1% | 63.3% | 45.6% | 83.3% | 78.4 | 62% | 66% | 35.3 | 
COc1cc(-c2nc3cc(Cl)c(Cl)cc3[nH]2)ccc1OCC(=O)N=Nc1c(O)[nH]c2ccc([N+](=O)[O-])cc12 | 84.3% | 92.9% | 112% | 88.7% | 102% | 84.2% | 89.6% | 114% | 92.1% | 78.5% | 105% | 46.1% | 77.4% | 71.9% | 101% | 81.4 | 101% | 81.7% | 106 | 80.8
N=C(N)c1ccc(-c2ccc(-c3ccc(Cl)cc3)s2)nc1 | 62.8% | 84.5% | -30.3% (active) | 36% | -90.2% (active) | 65.1% | -52.5% (active) | -30.8% (active) | 71.3% | -71.8% (active) | -94.8% (active) | -45.1% (active) | 87.3% | -47% (active) | 60.1% | 57.6 | 27.1% | -55.2% (active) | 82.3 | 
